# Reference: the supplement of paper PMC10037445
# Where “and” joins values, the source holds several entries; their conditions need not be identical. Equal values may be shown once. The full ranking holds about 2,900 compounds; the median of “NF-kB SEAP reporter activity, fold change vs agonist alone” is about 0.99, and the highest 2% start at about 2.6. Shown is part of a subset that was picked to be rich in the highest values.
# How the values were obtained:
# RAW-Dual [1] = experiment: NF-kB SEAP reporter activity, fold change vs agonist alone; cytotoxicity flag (confluency mask): not cytotoxic; higher = enhanced NF-kB activity
# Procedure, shortened: (§1)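 Cytotoxic wells were those whose IncuCyte confluency was below 70% of agonist controls in both mask sets. The cells were RAW-Dual macrophages at 50,000 cells/well in DMEM on 384-well plates, dosed with 50 nL of library stock by pin tool, stimulated with a PRR agonist 1 h later, and kept at 37 °C, 5% CO2 for 20 hours. IRF and NF-κB reporter activity, as fold change over agonist-alone wells, came from supernatant read by QuantiLuc luminescence and QuantiBlue absorbance, respectively.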
# RAW-Dual [2] = experiment: NF-kB SEAP reporter activity, fold change vs agonist alone; higher = enhanced NF-kB activity
# Procedure, shortened: as §1
# RAW-Dual [3] = experiment: NF-kB SEAP reporter activity, fold change vs agonist alone; cytotoxicity flag (confluency mask): cytotoxic (confluency <70% of control); higher = enhanced NF-kB activity
# Procedure, shortened: as §1
# [4] = agonist: ODN 1826 (TLR9) 0.5 ug/mL
# [5] = agonist: Pam2CSK4 (TLR2/6) 0.1 ug/mL
# [6] = agonist: Pam3CSK4 (TLR2/1) 0.1 ug/mL
# [7] = library stock concentration (final ~1000-fold dilution): 10 mM, cytotoxicity flag (confluency mask): not cytotoxic, agonist: Imiquimod (TLR7) […]
# [8] = library stock concentration (final ~1000-fold dilution): 10 mM, cytotoxicity flag (confluency mask): not cytotoxic, agonist: MPLA (TLR4) […]
# [9] = library stock concentration (final ~1000-fold dilution): 10 mM, cytotoxicity flag (confluency mask): cytotoxic (confluency <70% of control), agonist: Imiquimod (TLR7) […]
# [10] = library stock concentration (final ~1000-fold dilution): 10 mM, cytotoxicity flag (confluency mask): cytotoxic (confluency <70% of control), agonist: MPLA (TLR4) […]
smiles,measurement,setting,value
Br.COc1cc(Br)c(Nc2nc(-c3c(C)nc4ncccn34)cs2)c(Br)c1 (library stock concentration (final ~1000-fold dilution): 10 mM),NF-kB SEAP reporter activity,RAW-Dual [1]; agonist: LPS (TLR4) 0.1 ug/mL,1.91
same,NF-kB SEAP reporter activity,RAW-Dual [1]; [4],1.96
same,NF-kB SEAP reporter activity,RAW-Dual [1]; [5],0.305
same,NF-kB SEAP reporter activity,RAW-Dual [1]; [6],0.861
Br.COc1cc(Br)c(Nc2nc(-c3c(C)nc4ncccn34)cs2)c(Br)c1,NF-kB SEAP reporter activity,RAW-Dual [2]; [7],1.42
same,NF-kB SEAP reporter activity,RAW-Dual [2]; [8],2.42
Cl.O=C1CN2Cc3c(ccc(Cl)c3Cl)NC2=N1 (library stock concentration (final ~1000-fold dilution): 10 mM),NF-kB SEAP reporter activity,RAW-Dual [1]; agonist: LPS (TLR4) 0.1 ug/mL,0.887
same,NF-kB SEAP reporter activity,RAW-Dual [1]; [4],1.24
same,NF-kB SEAP reporter activity,RAW-Dual [1]; [5],0.872
same,NF-kB SEAP reporter activity,RAW-Dual [1]; [6],1.01
Cl.O=C1CN2Cc3c(ccc(Cl)c3Cl)NC2=N1,NF-kB SEAP reporter activity,RAW-Dual [2]; [7],1.34
same,NF-kB SEAP reporter activity,RAW-Dual [2]; [8],1.26
CC(C)CC(NP(=O)(O)OC1OC(C)C(O)C(O)C1O)C(=O)NC(Cc1c[nH]c2ccccc12)C(=O)O (configuration not stated) (library stock concentration (final ~1000-fold dilution): 10 mM),NF-kB SEAP reporter activity,RAW-Dual [1]; agonist: LPS (TLR4) 0.1 ug/mL,1.04
same,NF-kB SEAP reporter activity,RAW-Dual [1]; [4],0.986
same,NF-kB SEAP reporter activity,RAW-Dual [1]; [5],1.05
same,NF-kB SEAP reporter activity,RAW-Dual [1]; [6],1.41
CC(C)CC(NP(=O)(O)OC1OC(C)C(O)C(O)C1O)C(=O)NC(Cc1c[nH]c2ccccc12)C(=O)O (configuration not stated),NF-kB SEAP reporter activity,RAW-Dual [2]; [7],0.973
same,NF-kB SEAP reporter activity,RAW-Dual [2]; [8],1.03
CCc1ccc(NC(=O)Nc2c[nH]c3ccccc23)cc1,NF-kB SEAP reporter activity,"RAW-Dual [2]; library stock concentration (final ~1000-fold dilution): 1 mM, cytotoxicity flag (confluency mask): not cytotoxic, agonist: Imiquimod (TLR7) […]",0.782
same,NF-kB SEAP reporter activity,"RAW-Dual [2]; library stock concentration (final ~1000-fold dilution): 1 mM, cytotoxicity flag (confluency mask): not cytotoxic, agonist: MPLA (TLR4) […]",0.736
CCc1ccc(NC(=O)Nc2c[nH]c3ccccc23)cc1 (library stock concentration (final ~1000-fold dilution): 1 mM),NF-kB SEAP reporter activity,RAW-Dual [1]; agonist: LPS (TLR4) 0.1 ug/mL,0.445
same,NF-kB SEAP reporter activity,RAW-Dual [1]; [4],0.702
same,NF-kB SEAP reporter activity,RAW-Dual [1]; [5],0.417
same,NF-kB SEAP reporter activity,RAW-Dual [1]; [6],0.365
CN(C(=O)n1cnc(-c2ccc[n+]([O-])c2)c1)C1CCCCC1 (library stock concentration (final ~1000-fold dilution): 10 mM),NF-kB SEAP reporter activity,RAW-Dual [1]; agonist: LPS (TLR4) 0.1 ug/mL,1.04
same,NF-kB SEAP reporter activity,RAW-Dual [1]; [4],0.925
same,NF-kB SEAP reporter activity,RAW-Dual [1]; [5],0.966
same,NF-kB SEAP reporter activity,RAW-Dual [1]; [6],1.01
CN(C(=O)n1cnc(-c2ccc[n+]([O-])c2)c1)C1CCCCC1,NF-kB SEAP reporter activity,RAW-Dual [2]; [7],0.995
same,NF-kB SEAP reporter activity,RAW-Dual [2]; [8],1.03
CC(=O)Oc1cc2c(cc1Cl)C(c1ccccc1C(=O)O)c1cc(Cl)c(OC(C)=O)cc1O2,NF-kB SEAP reporter activity,RAW-Dual [2]; [7],1.04
same,NF-kB SEAP reporter activity,RAW-Dual [2]; [8],1.41
CC(=O)Oc1cc2c(cc1Cl)C(c1ccccc1C(=O)O)c1cc(Cl)c(OC(C)=O)cc1O2 (library stock concentration (final ~1000-fold dilution): 10 mM),NF-kB SEAP reporter activity,RAW-Dual [1]; agonist: LPS (TLR4) 0.1 ug/mL,1.48
same,NF-kB SEAP reporter activity,RAW-Dual [1]; [4],1.24
same,NF-kB SEAP reporter activity,RAW-Dual [1]; [5],1.12
same,NF-kB SEAP reporter activity,RAW-Dual [1]; [6],1.05
COc1cc(C2CC(c3ccccc3)=NN2C(N)=S)cc(OC)c1OC (configuration not stated) (library stock concentration (final ~1000-fold dilution): 10 mM),NF-kB SEAP reporter activity,RAW-Dual [1]; agonist: LPS (TLR4) 0.1 ug/mL,1.16
same,NF-kB SEAP reporter activity,RAW-Dual [1]; [4],1.25
same,NF-kB SEAP reporter activity,RAW-Dual [1]; [5],0.997
same,NF-kB SEAP reporter activity,RAW-Dual [1]; [6],1.13
COc1cc(C2CC(c3ccccc3)=NN2C(N)=S)cc(OC)c1OC (configuration not stated),NF-kB SEAP reporter activity,RAW-Dual [2]; [7],1.58
same,NF-kB SEAP reporter activity,RAW-Dual [2]; [8],1.29
COc1cc(N2CCN(C)CC2)ccc1Nc1ncc2c(n1)N(C)c1ccccc1C(=O)N2,NF-kB SEAP reporter activity,RAW-Dual [2]; [7],0.928
same,NF-kB SEAP reporter activity,RAW-Dual [2]; [8],1.03
O=C(c1ccc(C(=O)N2CCC(N3CCCC3)CC2)c(Nc2ccccc2)c1)N1CCC(N2CCCC2)CC1 (library stock concentration (final ~1000-fold dilution): 10 mM),NF-kB SEAP reporter activity,RAW-Dual [1]; agonist: LPS (TLR4) 0.1 ug/mL,0.933
same,NF-kB SEAP reporter activity,RAW-Dual [1]; [4],0.944
same,NF-kB SEAP reporter activity,RAW-Dual [1]; [5],1.04
same,NF-kB SEAP reporter activity,RAW-Dual [1]; [6],1.33
COc1cc(C(=O)N2CCC(N3CCN(C)CC3)CC2)ccc1Nc1ncc2c(n1)N(C)c1ccccc1C(=O)N2C,NF-kB SEAP reporter activity,RAW-Dual [2]; [7],1.48
same,NF-kB SEAP reporter activity,RAW-Dual [2]; [8],2.66
COc1cc(N2CCC(N)CC2)ccc1Nc1ncc(Cl)c(-c2c[nH]c3ccccc23)n1,NF-kB SEAP reporter activity,RAW-Dual [2]; [9],0.251
same,NF-kB SEAP reporter activity,RAW-Dual [2]; [10],0.226
CCOc1cc(N2CCC(O)CC2)ccc1Nc1ncc2c(n1)N(C)c1ccccc1C(=O)N2C (library stock concentration (final ~1000-fold dilution): 10 mM),NF-kB SEAP reporter activity,RAW-Dual [1]; agonist: LPS (TLR4) 0.1 ug/mL,3.72
same,NF-kB SEAP reporter activity,RAW-Dual [1]; [4],1.57
same,NF-kB SEAP reporter activity,RAW-Dual [1]; [5],1
same,NF-kB SEAP reporter activity,RAW-Dual [1]; [6],1.48
CCOc1cc(N2CCC(O)CC2)ccc1Nc1ncc2c(n1)N(C)c1ccccc1C(=O)N2C,NF-kB SEAP reporter activity,RAW-Dual [2]; [7],1.23
same,NF-kB SEAP reporter activity,RAW-Dual [2]; [8],1.91
O=C(c1ccc(C(=O)N2CCC(N3CCCC3)CC2)c(Nc2ccccc2)c1)N1CCC(N2CCCC2)CC1,NF-kB SEAP reporter activity,RAW-Dual [2]; [7],0.917
same,NF-kB SEAP reporter activity,RAW-Dual [2]; [8],1.12
CCOc1cc(C(=O)N2CCC(N3CCN(C)CC3)CC2)ccc1Nc1ncc2c(n1)N(C1CCCC1)c1ccccc1C(=O)N2C,NF-kB SEAP reporter activity,RAW-Dual [2]; [9],1.44
same,NF-kB SEAP reporter activity,RAW-Dual [2]; [10],2.71
COc1cc(N2CCN(C)CC2)ccc1Nc1ncc2c(n1)N(C)c1ccccc1C(=O)N2 (library stock concentration (final ~1000-fold dilution): 10 mM),NF-kB SEAP reporter activity,RAW-Dual [1]; agonist: LPS (TLR4) 0.1 ug/mL,0.966
same,NF-kB SEAP reporter activity,RAW-Dual [1]; [4],0.514
same,NF-kB SEAP reporter activity,RAW-Dual [1]; [5],1.08
same,NF-kB SEAP reporter activity,RAW-Dual [1]; [6],1.61
CCOc1cc(C(=O)N2CCC(N3CCN(C)CC3)CC2)ccc1Nc1ncc2c(n1)N(C1CCCC1)c1ccccc1C(=O)N2C (library stock concentration (final ~1000-fold dilution): 10 mM),NF-kB SEAP reporter activity,RAW-Dual [3]; agonist: LPS (TLR4) 0.1 ug/mL,5.49
same,NF-kB SEAP reporter activity,RAW-Dual [3]; [4],1.31
same,NF-kB SEAP reporter activity,RAW-Dual [3]; [5],1.36
same,NF-kB SEAP reporter activity,RAW-Dual [3]; [6],3.42
COc1cc(C(=O)N2CCC(N3CCN(C)CC3)CC2)ccc1Nc1ncc2c(n1)N(C)c1ccccc1C(=O)N2C (library stock concentration (final ~1000-fold dilution): 10 mM),NF-kB SEAP reporter activity,RAW-Dual [1]; agonist: LPS (TLR4) 0.1 ug/mL,3.59
same,NF-kB SEAP reporter activity,RAW-Dual [1]; [4],0.264
same,NF-kB SEAP reporter activity,RAW-Dual [1]; [5],1.02
same,NF-kB SEAP reporter activity,RAW-Dual [1]; [6],2.01
O=C(c1ccc(Nc2nccc(-c3cc4ccccc4s3)n2)cc1)N1CCC(N2CCCC2)CC1 (library stock concentration (final ~1000-fold dilution): 10 mM),NF-kB SEAP reporter activity,RAW-Dual [3]; agonist: LPS (TLR4) 0.1 ug/mL,0.302 and 0.283
same,NF-kB SEAP reporter activity,RAW-Dual [3]; [4],0.179 and 0.19
same,NF-kB SEAP reporter activity,RAW-Dual [3]; [5],0.0736 and 0.0841
same,NF-kB SEAP reporter activity,RAW-Dual [3]; [6],0.128 and 0.186
COc1cc(N2CCC(N)CC2)ccc1Nc1ncc(Cl)c(-c2c[nH]c3ccccc23)n1 (library stock concentration (final ~1000-fold dilution): 10 mM),NF-kB SEAP reporter activity,RAW-Dual [3]; agonist: LPS (TLR4) 0.1 ug/mL,0.166
same,NF-kB SEAP reporter activity,RAW-Dual [3]; [4],0.19
same,NF-kB SEAP reporter activity,RAW-Dual [3]; [5],0.0626
same,NF-kB SEAP reporter activity,RAW-Dual [3]; [6],0.118
